Source: PubChem BioAssay AID504332 (National Center for Advancing Translational Sciences (NCATS), 2011)
The whole screen tested about 350,000 compounds, of which about 31,000 (8.9%) were called active. About 15% were inconclusive and are not listed. Many of the other results were omitted from the sample, so actives are more common in it than they were. A number with no mark means an inactive call. Calls follow the shape of the dose curve; as a rule, active = well fitted inhibition curve with a large enough effect; inconclusive = small, poorly fitted or top-dose-only effect; inactive = no such curve, though single readings can be large or run the other way.

biological target: Histone-lysine N-methyltransferase EHMT2 (Homo sapiens) (UniProt Q96KQ7); assay: qHTS Assay for Inhibitors of Histone Lysine Methyltransferase G9a; conditions: G9a H3K9 monomethylation, AlphaScreen, 2 h; series mostly up to 59 µM; activity, negative = inhibition: at the top concentration; also: nearly all actives have a fitted effect of over 75% in size
From the text: Methylated lysines, on the N-terminal tails of histone proteins serve as epigenetic markers to recruit factors that can then modify local chromatin structure to lead to functional consequences. G9a and other members of the SUV39 family of the SET domain-containing superfamily of histone lysine methyltransferases (HMT) have been identified to specifically methylate Lys9 of histone H3 (H3K9). G9a catalyzes the mono- and di-methylation of H3K9 in mammalian euchromatic regions, where the resulting H3K9me2 is indicative of transcriptional repression. […] The inhibition of G9a will result in transcriptional activation and work synergistically with DNA methyltransferase and histone deacetylase inhibitors, to kill cancer cells. This qHTS assay for identification of G9a inhibitors is a chemiluminescence based AlphaScreen (PerkinElmer). Methylation of biotinylated-histone peptide is measured through specific antibody-based detection, in conjunction with streptavidin-coated donor and anti-IgG antibody-coated acceptor beads. The method is particularly well suited for detection of inhibitors acting by the desired histone peptide competitive mechanism and is applicable to testing other HMTs. Although AlphaScreen has significant advantages with its utility in a variety of epigenetic target assays, the primary screening data provided in this deposition should be used with caution due to the prevalence of screening artifacts. An AlphaScreen counterscreen is highly recommended to be run against any putative actives to eliminate non specific artifacts. Alternatively, one can use other AlphaScreen assays in PubChem to filter out promiscuous hits. Quinn et al. A chemiluminescence-based method for identification of histone lysine methyltransferase inhibitors. Mol Biosyst 6(5): 782-8. 2010. PMID: 20567762 [2] Baell,Holloway. New substructure filters for removal of pan assay interference compounds (PAINS) from screening libraries and for their exclusion in bioassays. J Med Chem. 53(7):2719-40. 2010. PMID: 20131845 NIH Molecular Libraries Probe Production Network [MLPCN] NIH Chemical Genomics Center [NCGC] Structural Genomics Consortium (SGC) NIH Grant: 5U54 MH084681-02
To each well of a 1,536w plate, 2ul of HMT enzyme (final 20nM) were added, using a nanoliter dispenser. The G9a- and GLP-inhibitor BIX-01294 (CID: 25150857) are used as an intraplate control, with a 16-point titration in duplicate. A Kalypsys pin-tool transferred 23nl of library compound solution in DMSO to each well. Following a 15 min incubation of enzyme with compounds at room temperature, 1ul mixture of b-H3K9 peptide substrate (final 500nM) and SAM cofactor (final 20uM) were added. Reactions were allowed to proceed at room temperature for 2 hours. Methylated b-H3K9 peptide product was detected with 0.5 ug/mL rabbit polyclonal anti-monomethyl histone H3K9 antibody (Abcam Inc., Cambridge, MA) and 20 ug/mL each streptavidin-coated donor and anti-rabbit IgG acceptor AlphaScreen beads. Antibody and beads were added in a 1ul dispense, for a final volume of 4ul, and plates were incubated, protected from the light, for 10 min at room temperature. Microplates were then read on an EnVision multilabel plate reader using the 1,536 plate HTS AlphaScreen aperture (excitation time 80 ms, measurement time 240 ms).
% is scaled to controls: 0 for no effect and ±100 for the full control effect; potency is read from the fitted curve at half-maximal effect.

Sequence of Histone-lysine N-methyltransferase EHMT2 (Homo sapiens) (Q96KQ7 913-1193 limits assumed): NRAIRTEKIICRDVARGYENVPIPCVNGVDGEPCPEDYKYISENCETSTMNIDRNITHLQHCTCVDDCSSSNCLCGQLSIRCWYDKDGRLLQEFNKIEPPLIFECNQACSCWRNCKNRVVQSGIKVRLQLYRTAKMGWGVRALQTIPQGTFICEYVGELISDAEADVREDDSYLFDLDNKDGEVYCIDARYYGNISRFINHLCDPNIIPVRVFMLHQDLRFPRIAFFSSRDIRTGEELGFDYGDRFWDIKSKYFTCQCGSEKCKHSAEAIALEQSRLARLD

| Compound | activity, negative = inhibition | Potency |
| --- | --- | --- |
| C=CCn1c(=O)c(C(=O)NCc2ccc3c(c2)OCO3)c(O)c2ccccc21 | 71.8% [at 102 µM] |  |
| Cc1ccc(Cl)cc1NC(=O)CCS(=O)(=O)c1ccc(Br)s1 | -47.7% |  |
| COc1ccc(NS(=O)(=O)c2cc(NC(=O)COc3ccccc3F)ccc2OC)cc1 | 30.6% [at 12.7 µM] |  |
| COc1ccc(C2=NN(C(=O)CSc3nc(=O)n4ccc(C)cc4n3)C(c3ccc(C)cc3)C2)cc1 (configuration not stated) | 4.89% [at 2.33 µM] |  |
| CC(Sc1nnc(-c2ccccc2F)n1C1CC1)C(N)=O (configuration not stated) | -3.42% |  |
| CCCc1ccc(-c2csc(NC(=O)Cc3cccs3)n2)cc1 | -17.3% [at 102 µM] |  |
| O=C(CSc1nc2[nH]c(=O)[nH]c(=O)c2s1)Nc1cccc(F)c1 | 24.5% [at 12.7 µM] |  |
| CCC1(CC)Cc2ccccc2-c2nc(CCl)[nH]c(=O)c21 | -21.1% [at 102 µM] |  |
| O=C(Nc1ccc(S(=O)(=O)N2CCCCCC2)cc1)c1c(F)cccc1F | -5.59% [at 12.7 µM] |  |
| Cc1nc2ccccc2c(C)c1C(=O)c1ccc(F)cc1 |  | 50.1 µM (active) |
| COc1ccc(C2OC(=O)CC2C(=O)NC(C)C)cc1 (configuration not stated) |  | 28.2 µM (active) |
| Cc1ccc(NC(=O)CSc2nnc(-c3cnccn3)n2Cc2ccco2)cc1C | 7.37% [at 12.7 µM] |  |
| O=C(Cn1cc(SCc2ccccc2)c2ccccc21)N1CCCCC1 | -8.44% |  |
| O=C1CCCc2cc(S(=O)(=O)N3CCCC(C(=O)NCc4ccccc4)C3)ccc2N1 (configuration not stated) | -9.07% |  |
| COc1cc(Cl)c(NC(=O)CC(C)S(=O)(=O)c2cc3c(cc2C)NC(=O)CO3)c(OC)c1 (configuration not stated) | -34% |  |
| Cc1nnc(SCc2cccc(Cl)c2)n(N)c1=O | 6.28% [at 102 µM] |  |
| O=C(Nc1ncccc1O)c1ccc(C(=O)c2ccccc2)cc1 | -9.21% [at 0.501 µM] |  |
| O=C(c1ccc(Cl)cc1)n1nc(-c2cccnc2)nc1NCc1ccc(F)cc1 | 8.04% |  |
| CCCN(CCC)C(=O)Cn1c(=O)n(-c2ccc(Cl)cc2)c(=O)c2c3c(sc21)CCCCC3 | 8.07% |  |
| CCN(CC(=O)NCc1cccs1)C(=O)/C=C/c1ccc(C)cc1 | 9.99% [at 12.7 µM] |  |
| O=C(Nc1cc(Cl)ccc1N1CCOCC1)c1ccc(N2CCCC2=O)cc1 | -16.7% [at 102 µM] |  |

| Compound | activity, negative = inhibition | Potency |
| --- | --- | --- |
| CC(NCC(=O)Nc1ccccc1C(=O)NC1CC1)c1ccccc1Cl (configuration not stated) | 3.45% [at 12.7 µM] |  |
| COc1cccc(Cn2c(CNS(=O)(=O)c3ccc(Cl)s3)nc3cccnc32)c1 | 17.3% |  |
| O=C(COC(=O)Cn1cnc2ccccc21)Nc1cccc2c1C(=O)c1ccccc1C2=O |  | 12.6 µM (active) |
| COc1ccccc1-n1ccnc1SCC(=O)NC(C)(C)C | 19.7% [at 102 µM] |  |
| CC1CC1C(=O)OCC(=O)Nc1cccc(F)c1 (configuration not stated) | 17.7% [at 2.33 µM] |  |
| Cc1ccccc1CN1CCC(C(=O)Nc2ccc(Oc3cccnc3)cc2)CC1 | 0.879% |  |
| O=C(CSCc1cnn(-c2ccccc2)c1-n1cccc1)NCc1ccc(Cl)cc1 | -27.5% |  |
| Oc1ccccc1/C=N/n1c(-c2cccs2)n[nH]c1=S |  | 1.58 µM (active) |
| Cn1c2ccc(F)cc2c2nnc(NN)nc21 |  | 39.8 µM (active) |
| CCOc1ccc(NC(=O)CN(C)C(=O)COc2cccc(CC)c2)cc1OCC | -17.2% [at 0.501 µM] |  |
| Cc1nnc(NC(=O)/C=C/c2ccco2)s1 |  | 31.6 µM (active) |
| NS(=O)(=O)c1cccc(NC(=O)COC(=O)/C=C/c2ccco2)c1 |  | 25.1 µM (active) |
| CCCC(=O)N(CCN1CCOCC1)c1nc2ccc(OCC)cc2s1 | 2.94% |  |
| CCN(CC)C(=O)c1sc(NC(=O)c2ccco2)c(C#N)c1C | -19.4% |  |
| CC(C)(C)NS(=O)(=O)c1ccc(NC(=O)C2CCCO2)cc1 (configuration not stated) | 51.9% [at 102 µM] |  |
| COC(=O)c1cc(-c2cccs2)nc2ccccc12 | 17% [at 2.33 µM] |  |
| O=C(O)COc1nsnc1N1CCOCC1 | 20.7% [at 102 µM] |  |
| CCCCCN(C(=O)CCC(=O)OCC(=O)NC1CCC(C)CC1)c1c(N)n(CCCC)c(=O)[nH]c1=O (configuration not stated) | 6.8% [at 0.501 µM] |  |
| CCN(CC(=O)Nc1ccc(Cl)c(S(=O)(=O)N(C)C)c1)Cc1nc2ccccc2c(=O)[nH]1 |  | 39.8 µM (active) |
| COc1ccc(C)cc1S(=O)(=O)Nc1cc2c3c(c1)CCC(=O)N3CCC2 | 5.66% [at 102 µM] |  |
| Nc1ccc(N=Nc2ccccc2Cl)c(N)n1 |  | 28.2 µM (active) |

| Compound | activity, negative = inhibition | Potency |
| --- | --- | --- |
| O=C(CCc1nc(-c2ccccc2)no1)Nc1cccc(C(=O)NC2CC2)c1 | -5.9% [at 12.7 µM] |  |
| Cc1ccc(NC(=O)CN2c3ccccc3S(=O)(=O)c3ccccc32)cc1F | -5.79% |  |
| Cc1ccc(Nc2nnc(-c3ccc(C)c(S(=O)(=O)N4CCCCC4)c3)c3ccccc23)cc1 | 12.6% |  |
| Cc1cc2c(cc1C)[n+](C)cn2CC(O)COCC1CC=CCC1 (configuration not stated) |  | 39.8 µM (active) |
| O=C(CCNC(=O)c1ccc([N+](=O)[O-])cc1)NC1CCCCC1 | -10.3% [at 102 µM] |  |
| CCOc1ccc(NC(=O)CSc2c3c(nc4ccccc24)CCCC3)cc1 | 7.49% |  |
| COc1cccc(CNC(=O)C2CC(=O)N(C3CCCCCCC3)C2)c1 (configuration not stated) | 14.8% |  |
| COc1ccc(CNC(=O)C2CC(c3ccc(C(F)(F)F)cc3)=NO2)cc1 (configuration not stated) | 32.3% |  |
| COC(=O)c1cccc(C(=O)N2CCC(CCC(=O)NCc3ccc(F)cc3)CC2)c1 | -0.66% [at 102 µM] |  |
| CNC(=O)CSc1nnc(CCc2ccccc2)n1-c1ccccc1 | -17.5% |  |
| Cc1cc(C(=O)N/N=C/c2ccc(N3CCOCC3)cc2)c(C)o1 | -36.2% [at 102 µM] |  |
| Cc1ccc(C(=O)Nc2ccc(OCc3cc(=O)n4c5c(sc4n3)CCCC5)cc2)cc1 | 7.45% |  |
| CCCc1nc2ccccc2c(C(=O)OCC(=O)c2ccc3c(c2)NC(=O)CO3)c1CC | 16.7% [at 12.7 µM] |  |
| CC1Cc2ccccc2N1S(=O)(=O)c1cccc(C(=O)NCC(c2ccco2)N2CCCC2)c1 (configuration not stated) |  | 39.8 µM (active) |
| Cc1ccc(CNC(=O)CSc2c(C)cnc3c2c(=O)n(C)c(=O)n3C)cc1 | -1.97% |  |
| CCc1cccc(NC(=O)CSc2nccn2C)c1 | -3.93% |  |
| COCCCNC(=S)N(CCN(C)C)Cc1cc2cc3c(cc2[nH]c1=O)OCCO3 |  | 35.5 µM (active) |
| CCCCn1c(N)c(N(CC)C(=O)c2ccc(N(C)S(=O)(=O)c3ccc(C)cc3)cc2)c(=O)[nH]c1=O | 8.91% [at 12.7 µM] |  |
| Cc1ccc(NC(=O)CCCNC(=O)c2ccc(Cl)cc2)cc1S(=O)(=O)N1CCOCC1 | -11.6% |  |
| Cc1ccccc1-c1cc(C(=O)NCC2CC2)n(CC2CC(c3cccnc3)=NO2)n1 (configuration not stated) | -3.05% [at 0.501 µM] |  |
